Measurements from PubChem BioAssay AID1918 (Vanderbilt High Throughput Screening Facility, 2009).
In all, about 130,000 compounds went through this assay and about 2,500 (1.9%) were called active.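 The calls were made as follows: active = signal ratio slope over the read window, or its plate-corrected B-score, at least 3 SD from the plate mean, either direction; inactive = the rest.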 For the sample, actives were picked, then their nearest neighbours and some compounds at random.

What follows are molecules tested against ATP-sensitive inward rectifier potassium channel 1 (Homo sapiens) (UniProt P48048) (assay: Kir1.1 channel activity modulation, library screen – cell-based, thallium flux, MLSMR library, primary screen (AID 1918;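 also: B-score of the F/F0 ratio slope over 7 to 12 s after thallium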)). Details: Tet-inducible ROMK, thallium flux fluorescence; at 10 µM; actives lie on both sides.
Sequence of ATP-sensitive inward rectifier potassium channel 1 (Homo sapiens) (P48048 whole entry, looked up): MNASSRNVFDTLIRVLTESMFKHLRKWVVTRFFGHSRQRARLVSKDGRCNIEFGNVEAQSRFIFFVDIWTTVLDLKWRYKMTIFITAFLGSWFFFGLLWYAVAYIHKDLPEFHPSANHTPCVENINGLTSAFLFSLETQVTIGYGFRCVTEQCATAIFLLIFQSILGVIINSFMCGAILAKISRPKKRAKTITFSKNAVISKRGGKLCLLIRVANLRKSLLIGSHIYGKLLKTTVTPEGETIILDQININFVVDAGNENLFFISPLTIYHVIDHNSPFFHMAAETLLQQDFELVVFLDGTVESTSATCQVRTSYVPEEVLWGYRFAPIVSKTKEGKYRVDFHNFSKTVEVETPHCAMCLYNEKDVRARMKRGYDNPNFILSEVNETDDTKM
With `CCCCCCCCCCCCn1ccc(=N)cc1` the B-score was -10.9 (active).
In the case of `Cc1ccc(-c2cc(C(=O)N3CCC4(CC3)OCCO4)no2)cc1`, the B-score is reported as 1.11 (inactive).
For `CC(C)CN1CCN(Cc2ccccc2C(F)(F)F)CC1CCO` (stereo not given), the B-score was -0.0138 (inactive).
For `COC(=O)N1C(c2ccccc2)C1c1ccccc1` (stereo not given), the B-score was 0.0342 (inactive).
With `CC(C)Oc1cccc(C(=O)C2CCCN(C3CCOCC3)C2)c1` (stereo not given) the B-score was 0.0502 (inactive).
With `Cc1cc(/C=C2/C(=O)NC(=O)N(Cc3ccco3)C2=O)c(C)n1-c1ccc(C(=O)O)cc1` the B-score was 0.104 (inactive).
With `CNC(=O)O/N=C(\N)Cc1csc2ccccc12` the B-score was 0.164 (inactive).
With `O=C(Nc1cccc2ccccc12)N1CCC2(CC1)OCCO2` the B-score was -0.682 (inactive).
`CC(Cc1cccs1)NCc1ccc(Cl)cc1` (stereo not given) was tested, and the B-score was 0.0543 (inactive).
`CC(C)c1ccc(-n2c(O)c(/C=N/N3CCOCC3)c(=O)[nH]c2=S)cc1` was tested, and the B-score was 0.913 (inactive).
For `Cc1cc(C=C2C(=O)NC(=O)NC2=O)c(C)n1-c1ccncc1`, the B-score was -3.19 (active).
In the case of `COc1ccccc1N=Nc1c(O)[nH]c(=S)[nH]c1=O`, the B-score is reported as -2.66 (active).
In the case of `Cc1nc2ccccn2c1P(=S)(N1CCCCC1)N1CCCCC1`, the B-score is reported as -3.59 (active).
For `OC1/C(=C/c2ccc(C(F)(F)F)cc2)N2CCC1CC2` (stereo not given), the B-score was -1.88 (inactive).
For `Clc1ccc2nc3c(c(-c4ccccc4)c2c1)CNCC3`, the B-score was -3.67 (active).
For `CCCOC(=O)C1C2c3ccccc3C(c3ccccc32)C1C(=O)O` (stereo not given), the B-score was 0.827 (inactive).
In the case of `CC1=C(C(=O)Nc2ccccc2)S(=O)(=O)CCO1`, the B-score is reported as 0.94 (inactive).
`CSc1nc2ccc(C)cc2c(=O)n1-c1cccnc1` was tested, and the B-score was -0.218 (inactive).
For `Cc1ccccc1N1C(=O)NC(=O)/C(=C\c2cc(C)n(C)c2C)C1=O`, the B-score was 0.936 (inactive).
With `O=C(COC(=O)Cc1ccccc1)Nc1ccc(F)cc1` the B-score was -0.767 (inactive).
In the case of `O=c1[nH]c(=O)n(-c2ccccc2)c(O)c1C=NC12CN3CN(CN(C3)C1)C2`, the B-score is reported as 0.583 (inactive).
For `O=C1N=c2ccccc2=C/C1=C\c1c(O)[nH]c(=S)[nH]c1=O`, the B-score was 0.454 (inactive).
In the case of `O=C(Cn1c(=O)n(CC2CS2)c2ccccc21)N1CCCCC1` (stereo not given), the B-score is reported as 1.36 (inactive).
In the case of `O=c1[nH]c(=O)n(CCc2ccccc2)c(O)c1/C=N/N1CCOCC1`, the B-score is reported as 0.152 (inactive).
With `CN(C)/C=C(\C=[N+](C)C)c1[nH]ncc1[N+](=O)[O-]` the B-score was 0.157 (inactive).
`CCN1CCN(c2ccc([N+](=O)[O-])cc2C#N)CC1` was tested, and the B-score was -0.443 (inactive).
`CC1=C2C(=O)C3C(CC=C4CC(OC5OC(O)C(O)C(O)C5CO)CCC43C)C2CCC12OC1CC(C)CNC1C2C` (stereo not given) was tested, and the B-score was -0.573 (inactive).
In the case of `N=c1ccccn1Cc1ccccc1`, the B-score is reported as 2.77 (active).
In the case of `CCOCCc1c(O)[nH]c(=S)[nH]c1=O`, the B-score is reported as -0.807 (inactive).
In the case of `COc1ccc(NC(=O)N2CCC3(CC2)OCCO3)c(OC)c1`, the B-score is reported as -0.624 (inactive).
